Results on 19 compounds are retold here after PubChem BioAssay (NCATS).

Where “and” joins values, the source holds several entries; their conditions need not be identical. Equal values may be shown once. Inconclusive results are not listed. The source holds several records for some structures; these can differ, active in one and inactive in another. Calls of active or inactive are those of the source. Unless noted, calls follow the shape of the dose curve; as a rule, active = well fitted curve in the direction sought with a large enough effect; inconclusive = small, poorly fitted or top-dose-only effect, or another doubt; inactive = no such curve, though single readings can be large; an effect the other way counts as inactive or inconclusive.

Assay [1] relates to Hek293T. The assay can be described thus: Primary qHTS to identify gynecologic anti-cancer compounds using libraries of approved drugs and bioactive compounds (AID 1345084). Also: nearly all actives have a fitted effect of over 55% in size. Also: potency is read from the fitted curve at half-maximal effect. The settings on record: Gynecologic cancer cell panel viability, ATPlite luminescence, 48 h, control line for the selectivity index; series mostly up to 57.5 µM. The essentials: (§1)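 48 h compound exposure at 37 C, 5% CO2; five-point qHTS. ATPlite luminescence readout of cell ATP.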
(In qHTS, concentration-response curves come from the screen itself.)

Assay [2] has as its system JEG-3. Described as above. The following applies: Gynecologic cancer cell panel viability, ATPlite luminescence, 48 h; series mostly up to 57.5 µM. The procedure, abridged: as §1
In assay [3] the test system is OV90. The assay is described as above. The following applies: Gynecologic cancer cell panel viability, ATPlite luminescence, 48 h; series mostly up to 57.5 µM. The procedure, abridged: as §1
Background: In ATP-based viability assays light output follows the ATP content of the culture.

Assay [4] has as its system PA-1. Described as above. The settings on record: Gynecologic cancer cell panel viability, ATPlite luminescence, 48 h; series mostly up to 57.5 µM. The essentials: as §1
Assay [5] relates to Tov-21-G. The description is as above. The settings on record: Gynecologic cancer cell panel viability, ATPlite luminescence, 48 h; series mostly up to 57.5 µM. The essentials: as §1
Assay [6] concerns Tov112D. The description is as above. The following applies: Gynecologic cancer cell panel viability, ATPlite luminescence, 48 h; series mostly up to 57.5 µM. The essentials:
as §1

The nature of assay [7]: Drug repurposing screens with cells derived from glioblastoma tumor samples (AID 1345199). Also: nearly all actives have a fitted effect of over 40% in size. Also: potency is read from the fitted curve at half-maximal effect. As to activity, negative = cell killing: % is scaled to controls: 0 for no effect and ±100 for the full control effect. The following applies: GBM patient neurospheres viability, ATP luminescence, 48 h. The essentials:
(§2)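 Primary testing used CD133+ neurospheres from four GBM patients, seven concentrations, 48 h exposure and ATP-based viability; confirmation added three slower-growing patient lines.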

The test system of assay [8] is astro. The assay is described as above. The following applies: viability, ATP luminescence, 48 h; series mostly up to 45.9 µM. The essentials: as §2
Assay [9] has as its system SKOV3. The assay can be described thus: Primary qHTS to identify gynecologic anti-cancer compounds using libraries of approved drugs and bioactive compounds (AID 1345084). Also: nearly all actives have a fitted effect of over 55% in size. Also: potency is read from the fitted curve at half-maximal effect. The following applies: Gynecologic cancer cell panel viability, ATPlite luminescence, 48 h; series mostly up to 57.5 µM. The essentials: as §1
Assay [10] is described as follows: qHTS assay for small molecule activators of the human pregnane X receptor (PXR) signaling pathway (AID 720659; call rule not given here; also: 0% is about no effect).
Assay [11] in a line: qHTS assay to identify inhibitors of the type 1 interferon - major histocompatibility complex class I in skeletal muscle: Counter screen cell viability and HiBit confirmation (AID 1347412). Also: potency is read from the fitted curve at half-maximal effect. As to activity change, negative = inhibition: % is scaled to controls: 0 for no effect and ±100 for the full control effect. As to all read-outs here: nearly all actives have a fitted effect of over 60% in size. The settings on record: iHSKM muscle cells + IFN-b, HiBiT or CellTiter-Glo, 24 h; for activity change, negative = inhibition: at 45.9 µM (top of the series). The procedure, abridged:
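HLA-B*08:01–HiBiT knock-in immortalized human myoblasts (C25cl48) stimulated with 4.0 ng/ml human IFN-beta and dosed with compound in a 12-point 1:3 titration (top final 46 uM). After 24 hrs at 37 C, HiBiT lytic luminescence or CellTiter Glo ATP read out.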

Assay [12] concerns the target Nuclear receptor subfamily 1 group I member 2 (Rattus norvegicus) (UniProt Q9R1A7). The assay can be described thus: qHTS assay for small molecule activators of the rat pregnane X receptor (rPXR) signaling pathway (AID 651751; call rule not given here; also: 0% is about no effect). The settings on record: rPXR reporter cells, luciferase (One-Glo), 24 h.
Where [13] appears, read: at 45.9 µM (top of the series), tumour line B.
Where [14] appears, read: at 45.9 µM (top of the series), tumour line D.
[15] abbreviates: at 46 µM (top of the series), tumour line A.
[16] abbreviates: at 46.1 µM (top of the series), tumour line C.
[17] abbreviates: at 21.2 µM (top of the series), tumour line B.
The mark [18] stands for this setting: at 21.3 µM (top of the series), tumour line A.

Nuclear receptor subfamily 1 group I member 2 (Rattus norvegicus), sequence (Q9R1A7 whole entry, looked up): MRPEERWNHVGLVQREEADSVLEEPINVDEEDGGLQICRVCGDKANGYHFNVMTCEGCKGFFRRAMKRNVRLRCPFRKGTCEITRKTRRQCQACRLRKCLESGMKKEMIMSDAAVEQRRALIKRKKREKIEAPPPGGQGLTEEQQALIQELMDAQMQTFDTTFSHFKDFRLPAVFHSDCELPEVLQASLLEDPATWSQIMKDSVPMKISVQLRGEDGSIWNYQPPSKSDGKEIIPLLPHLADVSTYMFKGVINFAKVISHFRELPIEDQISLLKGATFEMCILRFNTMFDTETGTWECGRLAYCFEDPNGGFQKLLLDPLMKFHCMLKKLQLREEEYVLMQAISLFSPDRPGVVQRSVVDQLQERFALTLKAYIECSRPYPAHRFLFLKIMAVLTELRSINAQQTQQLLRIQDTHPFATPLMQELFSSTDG

For `CNS(=O)(=O)Cc1ccc2[nH]cc(CCN(C)C)c2c1`, the Potency entry in assay [1], in assay [2], in assay [3], in assay [4], in assay [5] and in assay [6] was “inactive” throughout. Also, in assay [8], the Potency result was “inactive”. Further, the activity, negative = cell killing in assay [7] (setting [13]) is 2.54% (inactive); in assay [7] (setting [14]), -2.5% (inactive); in assay [7] (setting [15]) it was -14% (inactive); in [7] (setting [16]), 0.932% (inactive).

On to `NC(N)=NC(N)=NCCc1ccccc1`, for which the Potency result in [1], in assay [2], in [5] and in [6] was “inactive” each time. In addition, the Potency in assay [9] was 14.1 µM (active); in assay [7] (tumour line D), 25.1 µM (active). Also, the activity, negative = cell killing in assay [7] (setting [17]) was -24.6% (inactive); in [7] (setting [18]) it was -28.1% (inactive); in assay [7] (setting [13]) it was -14.4% (inactive). Besides, in assay [10], the call was inactive.

As for `COc1cc2c(Nc3ccc(Br)cc3F)ncnc2cc1OCC1CCN(C)CC1`, the Potency result in assay [1], in [3], in assay [4] and in assay [5] was “inactive” each time. Besides, the Potency entry in [2] is “inactive and 28.2 µM (active)”; in [9] it was “inactive and 12.6 µM (active)”; in assay [6] it was “inactive and 31.6 µM (active)”; in assay [8], 14.1 µM (active).

Consider `CC(C)(C)C(=O)OCOP(=O)(COCCn1cnc2c(N)ncnc21)OCOC(=O)C(C)(C)C`, for which the activity, negative = cell killing in assay [7] (setting [16]) was -7.63% (inactive).

On to `CO[C@@]12[C@H](COC(N)=O)C3=C(C(=O)C(C)=C(N)C3=O)N1C[C@@H]1N[C@@H]12`, for which the Potency in assay [3] is 17.8 µM (active); in assay [5] it was 14.1 µM (active); in assay [6], 0.794 µM (active). Besides, the activity, negative = cell killing in assay [7] (setting [13]) is -14.3% (inactive); in [7] (setting [14]), -12.4% (inactive); in assay [7] (setting [15]) it was -9.83% (inactive); in assay [7] (setting [16]), -16.3% (inactive). For the same compound, the Potency result in assay [8] was “inactive”.

As for `COc1cc2nc(N3CCCN(C)CC3)nc(NC3CCN(Cc4ccccc4)CC3)c2cc1OC`, the Potency in assay [11] (Viability) was 22.2 µM (active).

In the case of `COC(=O)Nc1nc2ccc(S(=O)c3ccccc3)cc2[nH]1` (stereo unspecified), the Potency in [4] was 1.58 µM (active); in assay [5] it was 3.98 µM (active); in assay [6] it was 1.58 µM (active). The activity, negative = cell killing was -15.1% (inactive) in assay [7] (setting [13]), -1.35% (inactive) in assay [7] (setting [14]) and -3.75% (inactive) in assay [7] (setting [16]).

As for `O=C(O)c1ccc(-n2nc(-c3ccccc3O)nc2-c2ccccc2O)cc1`, the Potency in assay [4] is 8.91 µM (active). The Potency result in assay [9] was “inactive”.

As to `CCN(CC)CC#CCOC(=O)C(O)(c1ccccc1)C1CCCCC1` (stereo unspecified), in [7] (setting [13]), the activity, negative = cell killing was -22.3% (inactive). Moreover, the Potency was 10 µM (active) in [7] (tumour line A) and 20.6 µM (active) in assay [7] (tumour line C). Besides, the Potency result in assay [8] is “inactive”.

Turning to `Cc1c(-c2ccc(O)cc2)n(Cc2ccc(OCCN3CCCCCC3)cc2)c2ccc(O)cc12`, the Potency result in assay [1], in assay [2] and in assay [5] was “inactive” throughout.

Turning to `CCCCc1oc2ccc(NS(C)(=O)=O)cc2c1C(=O)c1ccc(OCCCN(CCCC)CCCC)cc1`, in assay [2], the Potency entry is “inactive”. Besides, in assay [11] (HiBiT), the activity change, negative = inhibition was -10.2% (inactive).

On to `COc1cc([C@@H]2c3cc4c(cc3[C@H](O)[C@H]3COC(=O)[C@H]23)OCO4)cc(OC)c1OC`, for which the Potency was 0.355 µM (active) in assay [3] and 0.199 µM (active) in [5].

Turning to `N=C(N)c1ccc(OCCCCCOc2ccc(C(=N)N)cc2)cc1`, the Potency entry in assay [2], in assay [5] and in assay [6] was “inactive” in each case. The Potency in [4] was 5.01 µM (active). The outcome in assay [10] was inactive.

In the case of `CC(C)OC(=O)C(C(=O)OC(C)C)=C1SC=CS1`, the Potency result in assay [1], in [3], in assay [4], in assay [5], in [6] and in [8] was “inactive” each time. Moreover, the Potency in assay [9] is 25.1 µM (active); in assay [7] (tumour line A) it was 11.2 µM (active). In assay [7] (setting [16]), the activity, negative = cell killing was -18.3% (inactive).

For `O[C@@H](CNC[C@H](O)[C@H]1CCc2cc(F)ccc2O1)[C@@H]1CCc2cc(F)ccc2O1`, the Potency entry in [1] and in assay [2] was “inactive” each time. Besides, the Potency in [9] is 22.4 µM (active). Besides, the activity change, negative = inhibition in assay [11] (HiBiT) is 26% (inactive); in [11] (Viability) it was -9.67% (inactive).

`CC(=O)[C@H]1CC[C@H]2[C@@H]3CCC4=CC(=O)CC[C@]4(C)[C@H]3CC[C@]12C`: the activity, negative = cell killing in assay [7] (setting [13]) is -26.3% (inactive). For the same compound, the Potency in [7] (tumour line D) is 12.6 µM (active). In addition, in [8], the Potency result was “inactive”.

For the compound `CCc1cc(C(N)=S)ccn1`, the Potency entry in assay [1], in assay [3], in assay [4], in [9], in [5] and in assay [6] was “inactive” each time. The activity, negative = cell killing is -9.3% (inactive) in assay [7] (setting [13]), -29.7% (inactive) in assay [7] (setting [14]) and -26.9% (inactive) in assay [7] (setting [16]). Besides, in assay [12], the max response is 7.13% (inactive) and -2.63% (inactive).

On to `CC(=O)Oc1ccccc1C(=O)Nc1ncc([N+](=O)[O-])s1`, for which the Potency entry in [2], in assay [3], in assay [5] and in [6] was “inactive” in each case. Moreover, the Potency in assay [11] (HiBiT) was 14 µM (active). Besides, the activity change, negative = inhibition in assay [11] (Viability) was -5.7% (inactive).

Regarding `C[C@@H]1C[C@H]2[C@@H]3CCC4=CC(=O)C=C[C@]4(C)[C@@]3(Cl)[C@@H](O)C[C@]2(C)[C@@]1(OC(=O)c1ccco1)C(=O)CCl`, the Potency result in assay [3], in assay [4], in [9], in assay [5], in [6] and in [8] was “inactive” throughout. Besides, the activity, negative = cell killing in assay [7] (at 20 µM (top of the series), tumour line C) is 13.7% (inactive); in assay [7] (setting [17]) it was -9.13% (inactive); in assay [7] (at 21.2 µM (top of the series), tumour line D) it was -9.21% (inactive); in [7] (setting [18]) it was -28.2% (inactive).
